In all, about 48,000 compounds went through this assay and about 13,000 (27%) showed an effect of 50% or more. The list shows a part of the results.
Test system: Wolbachia pipientis
Test: Anti-Wolbachia Cell-Based Screen
Format: functional
Set-up: scale not given: in the data most compounds retested in dose-response had high values
Conditions: 5 µM

SMILES	Percent Effect
CC(C)N(C)Cc1noc2c1CN(C(=O)c1cnccn1)CC2	-8.266%
CCCn1ccnc1-c1nccn1CCC(N)=O	-22.61%
CNC(=O)CCCNCc1c(C)nn(CC(C)C)c1N(C)C	0.5097%
Cc1ccccc1C(CNc1ncnc2c1CCNCC2)N(C)C (stereo not drawn)	105.5%
CN(C)CCCNC(=O)c1cc(Cl)ccc1Cl	87.97%
Cc1cc(C[C@@H]2COC[C@H]2NCc2ccccc2C(F)(F)F)on1.O=C(O)CC(O)(CC(=O)O)C(=O)O	-4.697%
CN1[C@H](CN2CCCC2)C[C@@H]2CN(C(=O)Cc3ccsc3)CC[C@@H]21.O=C(O)C(F)(F)F.O=C(O)C(F)(F)F	88.77%
OCC1CCCN1c1cc(N2CCC(OC3CCCC3)CC2)ncn1 (stereo not drawn)	10.66%
Cc1cc(CN(C)C(=O)c2ccc(Cl)c(S(C)(=O)=O)c2)no1	-0.7928%
Cl.Nc1nc(Nc2ccccc2)cc(N2CCNCC2)n1	122.8%
COCCC(=O)N1CCC2(CN(Cc3cccc(Cl)c3)C2)C1	20.7%
Cc1cc(C(=O)NC2CCc3nc(C)cn3C2)[nH]n1 (stereo not drawn)	-4.172%
COCCN(C)C[C@H]1C[C@H](CO)CN(C(=O)c2ccc(=O)n(C)c2)C1	90.72%
O=C(Cc1ccc(F)cc1)NCCNc1cc(N2CCCC2)ncn1	80.33%
Cn1nccc1C1CCN(Cc2ccn(-c3ccccc3)n2)CC1	-5.293%
O=C(COc1cccc(F)c1)N1C[C@H](CO)C[C@H](CN2CCCC2)C1	-0.9347%
O=C(c1ccco1)N1CCC2(CC1)C(=O)Nc1ccccc12	-7.592%
COc1cccc(OCCN2CC[C@@](O)(C3CCOCC3)[C@H](C)C2)c1	98.26%
Cc1c(C(=O)N(CCN(C)C)Cc2ccccn2)oc2ccccc12	-10.28%
CCOCCN1CCN(Cc2nnc(C3CC3)o2)CC1C (stereo not drawn)	-16.34%
CCN1CC2(CCN(C(=O)C(C)Oc3ccc(F)cc3F)CC2)OC1=O (stereo not drawn)	-0.4228%
CC(=O)N1Cc2ccccc2C[C@H]1C(=O)Nc1ccccn1	-1.208%
O=C1CC(C(=O)O)C2(CCN(C(=O)Nc3ccccc3Cl)CC2)N1 (stereo not drawn)	8.972%
Cc1cccc(C(C)CNC(=O)N2CCC3(C2)OCCO3)c1 (stereo not drawn)	-6.289%
Cc1ccc(CN2Cc3nnn(C)c3C(COCc3ccccn3)C2)s1.O=C(O)C(F)(F)F.O=C(O)C(F)(F)F (stereo not drawn)	95.33%
Cc1ccc([C@@H]2CN(C(=O)c3cccnn3)C[C@H]2NC(=O)C2CC2)cc1	2.45%

SMILES	Percent Effect
Cn1ccc(C(=O)N2CCC(Cc3cccc4cccnc34)C2)n1 (stereo not drawn)	-6.832%
COCCN1CCc2ccc(=O)n(Cc3csc(C)n3)c2CC1.O=C(O)C(F)(F)F.O=C(O)C(F)(F)F	-8.44%
CCC(C(=O)NC1CCCCC1)n1cccc(OC)c1=O (stereo not drawn)	-2.043%
Cc1nccn1C1CCCN(C(=O)c2cccc3c2OCO3)C1 (stereo not drawn)	116.3%
CC(=O)c1ccccc1-c1cc(C(=O)O)cc(S(=O)(=O)NC(C)C)c1	0.5422%
Cl.O=C(NC[C@@]1(COc2cnccn2)C[C@@H](O)[C@@H](O)C1)C1CCOCC1	-6.345%
COc1ccc(F)c(CN2CCCC(O)(CNC3CCCCC3)C2=O)c1 (stereo not drawn)	-6.817%
O=C(CS(=O)(=O)Cc1nnnn1C1CC1)NCC1CC1	-6.472%
Cc1[nH]nc2ncc(C(=O)N3CCN(C(C)(C)C)CC3)cc12	13.12%
Cc1nc(NCc2ccc(F)cc2)cc(C2CCCN2)n1.Cl (stereo not drawn)	123.2%
CNC(=O)N1CCC2(CC1)CN(C)Cc1cc(F)ccc12.Cl	24.69%
CS(=O)(=O)N[C@H]1CCO[C@]2(CCN(CC3CCOCC3)C2)C1.O=C(O)C(F)(F)F	0.7443%
Cn1nc(C(=O)N2CCSCC2)cc1NC(=O)c1ccco1	98.85%
Cc1noc(CN(C)C(=O)CCn2cnc3ccccc32)n1	-9.657%
O=C(c1ccc2[nH]nnc2c1)N1CCCC(n2cccn2)C1 (stereo not drawn)	-7.495%
Cc1cc(C)nc(N2CCCC(c3cccc(-n4ccnc4)n3)C2)n1 (stereo not drawn)	122.3%
O=C(CN1CCCNC1=O)Nc1ccccc1C(=O)C1CCCC1	8.695%
CCOCCN1CCN(CCOC)CC1C (stereo not drawn)	-2.366%
CC(C)(C)c1nccc(N2CCN(C3CCS(=O)(=O)C3)CC2)n1 (stereo not drawn)	-14.65%
NC(=O)c1cnn2c1NCC(CNC1(c3ccccc3)CCC1)C2 (stereo not drawn)	91.1%
CCn1cc(CN(C)c2nc(C)c3ccc(S(C)(=O)=O)cc3n2)cn1	-19.68%
CNC(=O)c1cccc(CC2COCCN(Cc3ccsc3)C2)n1 (stereo not drawn)	152.2%
COCC(=O)N(Cc1cccnc1)CC1CCN(C2CCCC2)CC1	-6.321%
CSCc1cccc(C(=O)N2CCN(CC(C)O)CC2)c1 (stereo not drawn)	-7.975%
CC(C)(C)Oc1ccccc1CNC(=O)C1CCCOC1 (stereo not drawn)	-47.48%
O=C(CCc1ccccc1F)NS(=O)(=O)c1ccc2c(c1)OCCCO2	3.529%

SMILES	Percent Effect
FC1(F)CCN(Cc2ccncc2)CC12CCN(c1cccnc1)C2.O=C(O)C(F)(F)F.O=C(O)C(F)(F)F.O=C(O)C(F)(F)F (stereo not drawn)	90.74%
CCNC(=O)CCC(=O)NC1(c2cccc(Br)c2)CC1	-12.14%
Cc1cc(NC(=O)NCC(c2ccsc2)N(C)C)n(C)n1 (stereo not drawn)	-2.678%
CNC(=O)c1cccc(C2CNCCN2C(=O)c2ccn(C)n2)c1 (stereo not drawn)	140.8%
Cc1noc(C2CCN(C(=O)c3c(C)noc3C)CC2)n1	-1.195%
Cc1cc(C)n(CC2CCCCN2CCC(=O)Nc2cc(C)on2)n1 (stereo not drawn)	105.6%
Cn1cc(CN2CCC3(CC(=O)N(c4ccc5c(c4)OCO5)C3)C2)cn1.O=C(O)C(F)(F)F (stereo not drawn)	-18.04%
CN1CCCC1c1cccc(Cc2ccccc2F)n1 (stereo not drawn)	-8.343%
O=C(NCCc1nnc2n1CCCCC2)N1CCC2(CCOC2)C1 (stereo not drawn)	10.36%
O=C(CN1CCCCCC1)NCc1cccnc1Oc1ccccc1	-1.634%
COCc1nc(C2CC2)nn1-c1cccc(F)c1	-12.44%
Cc1ncsc1CCC(=O)N1CCn2cccc2C1c1cccnc1 (stereo not drawn)	2.617%
Cc1ccc(-c2nc(C(=O)NCC3CCOC3)cs2)cc1 (stereo not drawn)	113.2%
O=C1NCC2(CCCN(CCc3ccccc3)C2)Oc2ccccc21 (stereo not drawn)	-15.46%
Cc1cn[nH]c1C1CCCCN1C(=O)CCc1c(C)n[nH]c1C (stereo not drawn)	119.5%
Cc1cccc(NC(=O)CN(C)C(=O)c2ccc(OC(C)C)nc2)n1	4.087%
CC1c2ncc(CNC(=O)C3CC3)n2CCN1Cc1nccs1.O=C(O)C(F)(F)F (stereo not drawn)	120.4%
Cc1cc(CCC2CN(CC3(O)CCCCC3)CCO2)ncn1 (stereo not drawn)	116.4%
Cn1cc(-c2cccc(CNC(=O)N3CCC[C@@H]3CO)c2)cn1	-23.52%
CCOc1ccc(C(=O)N2Cc3cnc(CC(C)C)nc3C2)o1	-22.23%
Cc1cccc2sc(NC(=O)CN3CCCC4(CC3)CNC(=O)O4)nc12 (stereo not drawn)	-7.394%
O=C(NCCc1ccncc1)C1CCN(Cc2ccco2)CC1	7.688%
COCCN(Cc1ccccc1C)c1nc(C)nc2oc(C)nc12	9.543%
c1ccc(NCc2cccc(OCCN3CCOCC3)c2)nc1	9.722%
CCC(=O)c1ccc(OCC(=O)NCC2CC(CC)=NO2)cc1 (stereo not drawn)	0.5795%
CCCc1n[nH]c(C2CN(C(=O)C3=COCCC3)CCO2)n1 (stereo not drawn)	-2.018%

SMILES	Percent Effect
CCn1cc(S(=O)(=O)NCC(c2ccccc2)N2CCOCC2)c(C)n1 (stereo not drawn)	72.63%
Cc1ncsc1CN1CC[C@H]2OCC[C@@]2(C(=O)NC2CC2)C1.O=C(O)C(F)(F)F	0.183%
Cc1nnc([C@@H]2C[C@H]3CN(C(=O)c4sccc4C)C[C@H]3O2)[nH]1	-0.8336%
Fc1ccc(CN2CCO[C@H]3[C@H](OCC4CC4)CC[C@@H]32)cc1.O=C(O)C(F)(F)F	2.778%
CC(=O)Nc1c(C)cnn1Cc1cc(F)ccc1F	-3.865%
Cc1nc(C(NC(=O)CN(C)C(C)C)c2ccccc2F)no1 (stereo not drawn)	-8.62%
CC1CCCCN1S(=O)(=O)NCc1cccnc1OC1CCCC1 (stereo not drawn)	2.179%
CCC(CC)c1cc(CNC(=O)N2CCC(CO)CC2)on1	3.231%
O=C(Nc1cnn(CCN2CCOCC2)c1)c1ccccc1O	-9.189%
CNS(=O)(=O)c1cccc(C(C)NCc2ccncc2)c1 (stereo not drawn)	-20.6%
CCc1nnc(S(=O)(=O)Cc2cc(Cl)c3c(c2)OCO3)n1C	-5.495%
CC(C)(C)c1c[nH]c([C@@H]2COCCN2C2CCNCC2)n1	-5.137%
Cc1c(C(C)NC2CCOCC2)cnn1-c1ccc(F)cc1F (stereo not drawn)	-3.497%
CC(NCC(=O)NCC(=O)Nc1ccc(F)cc1)c1cccs1 (stereo not drawn)	91.77%
COc1cccc2c1OCC(CNC(=O)Cc1c(C)nc(N)nc1C)C2 (stereo not drawn)	-7.382%
Cc1cc(N(C)C)cc(C2CCN(S(=O)(=O)c3cccs3)C2)n1 (stereo not drawn)	93.47%
CCc1cc(NCc2cc3n(n2)CCCN(S(C)(=O)=O)C3)nc(C)n1	3.028%
CS(=O)(=O)c1ccc(CNCC2CCN(CCO)CC2)cc1	-3.753%
CN(C)Cc1ccc(C(N)=O)cc1NC(=O)c1cccc(C#N)c1	-8.387%
CCC1CN(C(=O)c2ccc(O)cn2)CCC(=O)N1Cc1ccccc1 (stereo not drawn)	-29.96%
CCCC(N)CNS(=O)(=O)Cc1cccc(C#N)c1.Cl (stereo not drawn)	-1.555%
Cc1nc(C)n(CCCNC(=O)C(C)n2ccnc2C(C)C)n1 (stereo not drawn)	3.373%
CC(C)C(N)C1=N/C(=C2\N=CN=N2)NO1 (stereo not drawn)	-4.222%
Cc1n[nH]c(C)c1Sc1ccccc1NC(=O)N1CCCC(C(N)=O)C1 (stereo not drawn)	-0.33%
COc1nc2c(cc1C(=O)NCCc1nc3c(s1)CCC3)CCC2	-9.23%
